SARS PLP yeast: inhibitors of SARS-CoV papain-like protease in yeast; S. cerevisiae expressing SARS-CoV PLpro, growth rescue; Potency, µM (series often up to 32.9 µM), for inactives: at the top dose activity, positive = growth rescue, hits mostly activators; hit rate 0.19% among 330,000; AID 485353; note: potency is the fitted concentration of half-maximal effect; 0% is about no effect; nearly all actives have a fitted effect of over 55% in size
NS1 inh: blocks influenza NS1 protein function; Potency, µM (doses to about 46.1 µM), for the others: at the top dose activity, positive = more growth; hit rate 0.4% among 270,000; AID 2326; note: potency is the fitted concentration of half-maximal effect; actives are rising curves; nearly all actives have a fitted effect of over 50% in size
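S. cerevisiae expressing influenza A NS1, grown in glucose, washed, then diluted 1:100 into pH 6.0 -URA galactose medium with 23 nl compound. Growth recovery read as OD600; NS1-free strain serves as control.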
Shiga inhibitor: Shiga toxin inhibition | Vero cells, Shiga toxin protein synthesis inhibition reporter | hit rate 9.2% among 290,000 | inhibition, % at 38.7 µM; in the data active = inhibition mostly above about 28%, no sharp cut-off; inactive = mostly below about 43%; note: 0% is about no effect
CHX counter: counter-screen hit for Shiga toxin inhibitors, cycloheximide | cell reporter, cycloheximide protein synthesis inhibition counterscreen | max response, % | hit rate 12% among 300,000; in the data active = max response mostly above about 13%, no sharp cut-off; inactive = mostly below about 14%; note: read at 38.3 µM for the half of the compounds with a filed dose; 0% is about no effect
Pf growth 96h: inhibits malaria parasite growth, 96 h. P. falciparum luciferase reporter growth, 96 h. Potency, µM (highest dose often 28.7 µM), inactives show at the highest dose activity change, negative = inhibition, most hits filed as inhibitors. hit rate 6.9% among 320,000; active = well fitted inhibition curve with a large enough effect; inconclusive = small, poorly fitted or top-dose-only effect, or another doubt; inactive = no such curve, though single readings can be large or run the other way; note: potency is the fitted concentration of half-maximal effect; % is set by controls: 0 for no effect and ±100 for the full control effect
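Parasite growth measured via integrated firefly luciferase reporter in P. falciparum. Infected erythrocytes at 2% hematocrit, 0.05% parasitemia final were treated 96 hours at 37 C under 5% CO2, and luminescence was read.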
Pf growth 48h: inhibits P. falciparum growth in the first generation, 48 h; P. falciparum luciferase growth in erythrocytes, 48 h; Potency, µM (titrated, usually from 28.7 µM), for inactives: at the highest dose activity change, negative = inhibition, hits mostly inhibitors; hit rate 5.9% among 310,000; AID 504832; active = well fitted inhibition curve with a large enough effect; inconclusive = small, poorly fitted or top-dose-only effect, or another doubt; inactive = no such curve, though single readings can be large or run the other way; note: potency is the fitted concentration of half-maximal effect; % is set by controls: 0 for no effect and ±100 for the full control effect
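In quantitative HTS format, infected erythrocytes bearing luciferase-reporter parasites were treated for a single generation at 37 C. Luminescence after adding detection reagent served as the growth measure.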
* marks the source's active call; other numbers are inactive results; u = inconclusive; x = no result given; + = active, no number; [ ] = remark or other dose. Hits are enriched below; roughly 21% of the tested compounds scored in any of these assays. Unless noted, calls come from the whole dose curve.

SMILES	SARS PLP yeast	NS1 inh	Shiga inhibitor	CHX counter	Pf growth 96h	Pf growth 48h
CN(C)CC#CCC(O)(c1ccccc1)c1ccccc1	0.7%	0.3%	-15.9	-1.9	-26.0%	-16.8%
NS(=O)(=O)C#Cc1ccccc1	x	x	15.2*	26.4*	x	x
O=C(/C=C/c1ccc(Cl)cc1)Nc1ccc(N2CCOCC2)cc1	1.3%	1.7%	18.8	-0.9	11.6%	-10.6%
N#C/C(=C\c1cn(CCOc2ccccc2)c2ccccc12)C(=O)NCC1CCCO1 (stereo unspecified)	-5.2%	19.6%	-25.2	29.4*	u	9.28µM*
Cc1ccc(C(=O)c2cc([N+](=O)[O-])ccc2N2CC(C)OC(C)C2)cc1 (stereo unspecified)	-3.2%	-0.7%	-13.7	-8.5	u	9.28µM*
CN(C)/C=C1/N=C(c2ccccc2)OC1=O	1.1%	1.7%	13.0	11.4	x	38.2%
CCOC(=O)C1(Cc2cccc(Cl)c2)CCCN(C(=O)c2c(CC)noc2C)C1 (stereo unspecified)	6.1%	-11.9%	24.4*	41.3*	u	u
Cc1ccnc(SCc2ccc([N+](=O)[O-])cc2)n1	-2.4%	2.1%	45.9	16.7*	u	79.5%
Cc1ccc(C(=O)Cn2c(C(=O)/C=C/c3ccccc3)nc3ccccc32)cc1	1.0%	19.9%	30.7	5.2	-36.7%	u
Cn1c(/C=N/NC(=O)c2ccccc2Br)nc2ccccc21	-1.6%	-27.5%	18.9	14.8*	u	u
O=c1cc(-c2ccccc2)n(S(=O)(=O)c2ccccc2)o1	5.7%	0.0%	-8.9	16.5*	x	5.1%
O=C(CSCc1ccc(Cl)cc1)Nc1ccc(S(=O)(=O)N2CCCCCC2)cc1	-35.9%	-15.5%	-6.7	-4.5	13.1µM*	u
CC(=O)c1ccc(N(C(=O)Cc2c[nH]c3ccccc23)C(C(=O)NC2CCCCC2)c2cccs2)cc1 (stereo unspecified)	3.8%	1.5%	30.2	36.2	28.9%	3.7µM*
COc1ccc(-c2cc(-c3ccccc3)n3ncnc3n2)cc1	-8.8%	-10.1%	-14.6	-2.3	-0.2%	-15.1%
CCc1cc2c(=O)n(CC(=O)NC3CCCCC3)cnc2s1	5.5%	-11.5%	-17.5	7.1	7.5%	0.8%
O=C(Nc1ccccc1O)/C(=C\c1ccccc1)NC(=O)c1ccccc1	-0.6%	3.5%	2.1	-0.9	14.1%	-14.8%
COCc1cc(=O)[nH]c(SCCS(=O)(=O)c2ccc(C)cc2)n1	0.5%	3.5%	-6.9	0.8	-2.1%	2.33µM*
CC(C)(C)N1CC23CCC(C[C@@H]2C1=O)O3 (stereo partly specified)	-25.4%	x	x	x	117.3%	21.8%
c1ccc(CSc2nnc3ccc(-c4ccco4)nn23)nc1	3.4%	x	66.7*	34.1*	u	47.7%
CC(CC(=O)Nc1ccc(S(=O)(=O)N2CCOCC2)cc1)c1ccccc1 (stereo unspecified)	-0.7%	-78.6%	2.2	-3.1	8.7%	3.29µM*
O=C(c1cccc(NS(=O)(=O)c2cccc(C(F)(F)F)c2)c1)N1CCOCC1	-6.9%	-5.4%	-7.6	-1.1	u	31.7%
CC(=O)CN1Cc2ccccc2/C1=N\C(=O)Nc1ccccc1	4.3%	10.3%	11.3	16.1*	u	19.8%
CC1CCN(c2ccc(NC(=O)c3cccnc3)cc2)CC1	-2.6%	u	54.6*	33.1*	8.2%	-5.3%
O=S(=O)(NCC1CCCO1)c1ccccc1F (stereo unspecified)	-0.4%	7.3%	-2.0	6.7	16.0%	10.9%
CC(=O)Cc1nsc(NC(=O)c2ccc(-c3ccc(Cl)c(C(F)(F)F)c3)o2)n1	-7.3%	4.7%	20.1	-1.3	20.7%	-0.1%
SMILES	SARS PLP yeast	NS1 inh	Shiga inhibitor	CHX counter	Pf growth 96h	Pf growth 48h
CCc1cc2c(=O)n(CC(=O)NCCc3ccc(OC)c(OC)c3)cnc2s1	-1.6%	1.8%	-12.7	-0.3	u	-20.8%
O=C(N1CCOCC1)N1CCN(Cc2ccccc2)CC1	1.0%	2.1%	12.7	-4.0	1.65µM*	15.6%
O=[N+]([O-])c1ccc(N2CCN(c3ccc(F)cc3)CC2)nc1	1.2%	-2.9%	-7.8	-1.4	16.3%	14.5%
CC(C)(C)C(=O)N1CCN(c2ccc([N+](=O)[O-])c(NCc3cccnc3)c2)CC1	1.5%	0.8%	-7.7	-3.0	14.8%	u
COc1ccc2cc(C(=O)N3CCN(Cc4ccc5c(c4)OCO5)CC3)[nH]c2c1	4.9%	16.1%	-1.0	5.5	13.1µM*	10.3%
COc1ccc(-c2cc(C(=O)Nc3ccccc3)on2)cc1	-0.1%	8.6%	124.4*	18.8*	423.4%	230.2%
CCCN(CC(=O)Nc1cc(Cl)cc(Cl)c1)CC(=O)Nc1ccc(F)c(F)c1F	-55.1%	-9.4%	-8.0	0.3	9.28µM*	u
C=CCSc1nc(C)c2cc(C)cc(C)c2n1	-12.1%	-63.5%	-9.0	-2.6	x	5.1%
C=CCn1c(SCCCCCC)nc(O)cc1=O	-13.4%	u	-6.4	-1.5	6.57µM*	-5.7%
Cc1noc(C)c1C(=O)N(CC(C)C)c1nc2ccccc2s1	1.1%	2.6%	10.0	7.9	u	-26.0%
COc1ccc(NC(=O)CSc2nnc(NC(=O)CN3CCOCC3)s2)cc1	-0.7%	x	4.9	-3.0	u	u
CCN(CCn1cccn1)Cc1cn[nH]c1-c1cccc2ccccc12	0.3%	0.8%	6.5	-2.2	2.5%	-19.3%
CCCCC(=O)Nc1ccc(Cl)cn1	1.8%	-10.6%	35.2	13.7	-13.3%	34.7%
CC(=O)c1ccc(-c2ccc(C3C4C=CCCC4(C)C(=O)N3Cc3ccccc3)c(F)c2)cc1 (stereo unspecified)	x	x	-16.0	-6.5	x	x
O=C(CCCOc1ccccc1)Nc1ccc(S(=O)(=O)N2CCOCC2)cc1	1.6%	-4.6%	38.3	-3.9	u	11.7µM*
COc1cccc(C(=O)N/N=C/C(Br)=C/c2ccccc2)c1	-89.0%	1.4%	114.4*	51.6*	-18.6%	13.1µM*
N#Cc1cc(Sc2ccccn2)c([N+](=O)[O-])cc1C#N	3.3%	x	-10.3	8.3	69.2%	3.7µM*
O=C(CCC1CCCN(C(=O)c2ccoc2)C1)NCc1ccccc1F (stereo unspecified)	0.1%	0.4%	15.6	13.7	3.3%	12.7%
CC(C)C[C@@H](CSc1ccccc1)N1CCN(C)CCC1=O	-9.5%	4.4%	24.3	17.6*	-29.3%	21.4%
CC(C)NC(=O)CCS(=O)(=O)c1ccc(Br)s1	1.4%	-4.5%	32.0	16.8	0.465µM*	38.3%
CC1=C(C(=O)Nc2ccc(C(=O)NC(C)c3ccccc3)cc2)SCCO1 (stereo unspecified)	4.9%	1.0%	7.2	4.6	-0.7%	u
CCN(CC)CCCNC(=O)c1cn(-c2cccc(OC)c2)c(=O)c2ccccc12	2.0%	-0.7%	31.5	0.6	-12.4%	5.8%
